# Laboratory results reported in PubChem BioAssay.
# “And” between values parts separate entries of the source, which are not always exact repeats. Equal values may be shown once. Some structures have more than one record in an assay (separate samples or runs), and their calls can disagree. The source made the active and inactive calls. Unless noted, how the calls were made is not given here.
# Tests used:
# [1] = Cy5 fluorescence interference with SSB-bound oligo, artefact control for HCV NS3 helicase inhibitor project, biochemical, NIH Clinical Collection, E. coli SSB (AID 743268)
# [2] = tested on: Hepatitis C virus NS3 helicase; assay: HCV NS3 helicase inhibitors, primary screen, biochemical, fluorescence polarization, NIH Clinical Collection (AID 743270); details: NS3 helicase binding to Cy5-dT15 DNA, stronger effect = higher value, concentration not given here
# [3] = target: Single-stranded DNA-binding protein (Escherichia coli (strain K12)) (UniProt P0AGE0); assay: E. coli SSB displacement from DNA, counter-screen for HCV NS3 helicase inhibitor project, biochemical, fluorescence polarization, NIH Clinical Collection (AID 743271; in the data active means inhibition above about 28%); details: stronger effect = higher value, concentration not given here
# [4] = fluorescence interference in NS3h assay format, artefact control for HCV NS3 helicase inhibitor project, biochemical, NIH Clinical Collection (AID 743272); details: fluorescence interference counterscreen, stronger effect = lower value;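 further: HCV NS3 helicase with a Cy5 labelled single stranded DNA probe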
# [5] = stimulators of nuclear beta-catenin in C2C12, primary screen, imaging, WNT3A-conditioned medium, mouse C2C12, NPC library (AID 1117326; in the data active means nuclear beta-catenin stimulation mostly above about 4.2%, no sharp cut-off; inactive means mostly below about 10%); details: stronger effect = higher value
# [6] = stimulators of insulin release from INS-1E, primary screen, cell-based, 5 mM glucose, NPC library (AID 1117329;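 active means compound raises insulin release from rat beta cells at 5 mM glucose, no numeric limit stated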); details: rat INS-1E insulin secretion, at 10 µM, stronger effect = higher value
# [7] = growth inhibition of GSK3B-pretreated HCT116 cells – cell-based, CellTiter-Glo, 0.2 to 20 µM (AID 1117336;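 active means compounds lowering colon cancer cell viability after pretreatment blocking the GSK3B kinase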); details: HCT116 viability after GSK3B inhibitor, at 20 µM, stronger effect = higher value
# [8] = inhibition of endothelial tube formation, primary screen, imaging, VEGF stimulated, CD31 staining, tube area, NPC library (AID 1117340;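 active means compound that reduces growth-factor-driven endothelial tube area in a mixed cell culture, no cutoff stated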); details: VEGF-stimulated ADSC/ECFC co-culture, at 10 µM, stronger effect = higher value
# [9] = glucagon-like peptide 1 release enhancers, primary assay, NCI-H716 cell line, NPC library (AID 1117341;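 active means compound raises GLP1 secretion from the human gut endocrine cells, with no numeric limit stated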); details: NCI-H716 cells, at 10 µM, stronger effect = higher value
# [10] = HCT116 colon cancer cell growth inhibition, primary screen, CellTiter-Glo luminescence, NPC library (AID 1117342;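 active means compounds that lower survival of HCT116 colon cancer cells in the luminescence readout, no numeric limit stated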); details: at 20 µM (top of the series)
# [11] = CellTiter-Glo luminescent readout of SW480 viability loss, NPC library primary (AID 1117343;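 active means compounds that lower viability of the colon cancer cells in the luminescence readout, with no numeric limit stated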); details: CellTiter-Glo luminescence; at 20 µM (top of the series)
# [12] = decreased DLD-1 cellular survival, CellTiter-Glo luminescent readout, NPC compound collection, primary HTS (AID 1117346;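 active means compounds that lower survival of DLD-1 colon cancer cells in the luminescence readout, no cutoff given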); details: DLD-1 viability, CellTiter-Glo luminescence; at 20 µM (top of the series)
# [13] = target: 6-phosphogluconate dehydrogenase, decarboxylating (Homo sapiens) (UniProt P52209); assay: 6PGD enzyme inhibitors, primary screen, biochemical, human, recombinant enzyme, NADPH absorbance (AID 1159550;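 active means at least 20% inhibition of 6-phosphogluconate dehydrogenase activity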); details: recombinant 6PGD, NADPH absorbance 341 nm; at 10 µM; stronger effect = higher value
# 6-phosphogluconate dehydrogenase, decarboxylating (Homo sapiens), sequence (P52209 whole entry, looked up): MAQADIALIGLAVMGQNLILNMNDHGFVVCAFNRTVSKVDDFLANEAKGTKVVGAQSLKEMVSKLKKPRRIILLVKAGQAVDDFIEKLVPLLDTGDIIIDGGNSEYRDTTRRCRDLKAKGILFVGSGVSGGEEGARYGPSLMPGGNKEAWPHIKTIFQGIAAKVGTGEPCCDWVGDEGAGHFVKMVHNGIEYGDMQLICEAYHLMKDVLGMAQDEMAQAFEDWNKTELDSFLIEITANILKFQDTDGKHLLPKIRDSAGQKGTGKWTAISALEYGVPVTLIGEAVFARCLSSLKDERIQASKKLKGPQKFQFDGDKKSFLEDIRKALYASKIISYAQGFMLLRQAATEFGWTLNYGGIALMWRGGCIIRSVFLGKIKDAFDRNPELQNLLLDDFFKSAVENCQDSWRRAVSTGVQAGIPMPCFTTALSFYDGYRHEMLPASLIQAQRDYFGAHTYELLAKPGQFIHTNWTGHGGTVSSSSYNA
# [14] = differential killing of epithelial or mesenchymal cells, primary screen, imaging, PC-3E GFP, TEM4-18 mCherry, co-culture (AID 1345086;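 active means compounds killing one labelled cell type while sparing the other, by normalised counts and ratio limits, not self-fluorescent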;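 on all read-outs here: cells exposed to compound for 72 h before imaging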;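 on red/green cell ratio (normalised): normalised mesenchymal count divided by normalised epithelial count so high means epithelial killing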); details: imaging cell counts, at 1 µM; for red/green cell ratio (normalised): actives lie on both sides, counts scaled to control wells, 1 = unselective
# [15] = survival rescue of mitochondrial mutant cells in low glucose, primary screen, MELAS cybrids, Rieske KO mouse fibroblasts, CellTiter-Glo (AID 1508586;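 active means mean z-score across replicates of 1.96 or higher in either the MELAS or the Rieske mutant cell line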;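 further: z relative to plate mean and SD of compound and empty wells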)
# [16] = target: NAD(+) hydrolase SARM1 (Homo sapiens) (UniProt Q6SZW1); assay: SARM1 TIR NADase inhibitors, cell lysate, NAD-Glo luminescence (AID 1508614;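 active means compound whose remaining NAD level is above about 45 nM, limit read from the data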); details: SAM-TIR HEK293T lysate NADase, at 1 µM, stronger effect = higher value
# NAD(+) hydrolase SARM1 (Homo sapiens), sequence (Q6SZW1 whole entry, looked up, the tested form may be a part): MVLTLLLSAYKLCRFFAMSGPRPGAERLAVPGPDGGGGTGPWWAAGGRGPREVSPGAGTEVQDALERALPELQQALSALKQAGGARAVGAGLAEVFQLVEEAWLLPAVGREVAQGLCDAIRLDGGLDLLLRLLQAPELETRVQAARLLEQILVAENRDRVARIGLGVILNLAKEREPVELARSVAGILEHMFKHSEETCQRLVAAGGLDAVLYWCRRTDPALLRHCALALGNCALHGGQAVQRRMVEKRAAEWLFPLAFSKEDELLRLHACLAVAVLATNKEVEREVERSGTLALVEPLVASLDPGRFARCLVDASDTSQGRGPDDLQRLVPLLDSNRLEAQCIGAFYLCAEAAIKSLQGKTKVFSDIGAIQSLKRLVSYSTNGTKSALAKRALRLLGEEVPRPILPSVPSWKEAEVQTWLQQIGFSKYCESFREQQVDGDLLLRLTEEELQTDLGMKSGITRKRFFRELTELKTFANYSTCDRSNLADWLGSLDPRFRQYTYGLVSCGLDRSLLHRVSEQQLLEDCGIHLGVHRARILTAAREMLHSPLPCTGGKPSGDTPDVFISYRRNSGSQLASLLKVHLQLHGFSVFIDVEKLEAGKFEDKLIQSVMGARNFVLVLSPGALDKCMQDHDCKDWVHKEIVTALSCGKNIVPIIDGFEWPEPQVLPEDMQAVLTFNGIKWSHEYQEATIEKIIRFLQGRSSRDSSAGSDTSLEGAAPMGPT
# [17] = target: Mitogen-activated protein kinase 7 (Homo sapiens) (UniProt Q13164); assay: ERK5 transactivation activators in reporter cells, primary screen, cell-based, HTS (AID 1508626;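 active means luciferase signal above three times the same-plate solvent-only control wells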;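 further: luciferase driven by Gal4-ERK5 fusion binding five Gal4 sites before minimal TATA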); details: HeLa Gal4-ERK5 transactivation, 18 h, at 5 µM, stronger effect = higher value
# Mitogen-activated protein kinase 7 (Homo sapiens), sequence (Q13164 whole entry, looked up, the tested form may be a part): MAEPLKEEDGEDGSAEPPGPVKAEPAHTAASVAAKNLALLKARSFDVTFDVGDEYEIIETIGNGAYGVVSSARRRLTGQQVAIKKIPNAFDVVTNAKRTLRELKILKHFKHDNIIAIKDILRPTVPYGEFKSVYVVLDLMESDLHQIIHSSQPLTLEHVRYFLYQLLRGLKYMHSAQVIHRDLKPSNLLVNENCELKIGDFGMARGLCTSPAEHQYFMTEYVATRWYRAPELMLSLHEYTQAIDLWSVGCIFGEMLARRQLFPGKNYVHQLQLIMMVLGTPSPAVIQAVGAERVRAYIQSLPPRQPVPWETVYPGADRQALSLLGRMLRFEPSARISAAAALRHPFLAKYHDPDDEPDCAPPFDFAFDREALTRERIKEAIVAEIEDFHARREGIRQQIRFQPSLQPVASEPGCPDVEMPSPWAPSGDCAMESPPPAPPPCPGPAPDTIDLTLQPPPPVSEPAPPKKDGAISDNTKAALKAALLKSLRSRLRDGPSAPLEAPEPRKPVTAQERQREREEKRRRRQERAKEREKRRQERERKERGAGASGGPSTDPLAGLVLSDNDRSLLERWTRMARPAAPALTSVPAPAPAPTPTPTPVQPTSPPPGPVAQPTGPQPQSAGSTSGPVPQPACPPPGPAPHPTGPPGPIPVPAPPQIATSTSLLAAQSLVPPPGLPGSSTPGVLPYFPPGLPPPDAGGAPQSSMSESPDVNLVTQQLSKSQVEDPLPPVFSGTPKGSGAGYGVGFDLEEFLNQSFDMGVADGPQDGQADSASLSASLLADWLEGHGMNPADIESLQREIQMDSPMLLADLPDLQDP
# F380Y = assay: modulators of BK channel variants, profiling panel, selectivity assay, cell-based, U2OS BacMam, thallium flux, beta subunits (AID 1259406;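 active means thallium flux through the channel raised or lowered by more than 3 SD from vehicle-only wells, actives on both sides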;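 further: initial slope of Thallos dye fluorescence rise after thallium is added; log ratio against the mean of 0.3% DMSO vehicle wells on the same plate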); details: at 30 µM
# [18] = liver-stage malaria parasite growth inhibition, primary screen, cell-based, HepG2, luciferase luminescence, HepG2 viability (AID 624349; in the data active means parasite load remaining mostly below about 12%, no sharp cut-off; inactive means mostly above about 10%;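 further: 100% = mean of DMSO negative control wells on the same plate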); details: P. berghei liver stage in HepG2, luciferase luminescence, concentration not given here; parasite load remaining: stronger effect = lower value; viability: measured here: HepG2 viability without parasites
# [19] = sensitizers of A549 cells to miR-34 induction, primary screen, imaging, A549 dox-inducible miR-34, nuclei and caspase counts (AID 1347080;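 active means compounds whose cell count with miR-34 switched on is under 0.7 times the count with it off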); details: A549 miR-34 inducible, Hoechst nuclei count, 48 h
# [20] = measured here: epithelial PC-3E GFP cell survival
# [21] = measured here: mesenchymal TEM4-18 mCherry cell survival
# [22] = MELAS cybrid survival, CellTiter-Glo 48 h, stronger effect = higher value
# [23] = Rieske KO mouse fibroblast survival, CellTiter-Glo 72 h
structure (smiles),measurement,setting,value
CN1CCN(CCCN2c3ccccc3Sc3ccc(C(F)(F)F)cc32)CC1,fluorescence ratio,[1],0.87 (inactive)
same,inhibition,[2],-1.19% (inactive)
same,inhibition,[3],1.44% (inactive)
same,fluorescence ratio,[4],0.85 (inactive)
same,nuclear beta-catenin stimulation,[5]; at 10 µM,32.2% (inactive)
same,nuclear beta-catenin stimulation,"[5]; stimulation, at 2 µM",0.2%
same,insulin secretion stimulation,[6],6.1% (inactive)
same,viability decrease,[7],110% (active)
same,tube area decrease,[8],106% (active)
same,GLP1 secretion stimulation,[9],28.8% (active)
same,inhibition of viability,[10],112% (active)
same,viability decrease (inhibition),[11],132% (active)
same,viability decrease (inhibition),[12],99.8% (active)
same,inhibition,[13],8.36% (inactive)
same,red/green cell ratio (normalised),[14],0.91 (inactive)
same,normalised cell number,[14]; [20],1
same,normalised cell number,[14]; [21],0.91
same,z-score,[15]; [22],-0.198 (inactive) and -1.6 (inactive) and 0.134 (inactive)
same,z-score,[15]; [23],-0.246 and 0.0911 and -0.232
same,remaining NAD,[16],10 nM (inactive)
same,luciferase signal,[17],52 AU (inactive)
same,log fold change Tl+ flux,F380Y,0.0849 (inactive)
CCN(CC)CC(=O)Nc1c(C)cccc1C,fluorescence ratio,[1],1.01 (inactive)
same,inhibition,[2],-1.98% (inactive)
same,inhibition,[3],-0.87% (inactive)
same,fluorescence ratio,[4],0.96 (inactive)
same,nuclear beta-catenin stimulation,[5]; at 10 µM,-0.4% (inactive)
same,nuclear beta-catenin stimulation,"[5]; stimulation, at 2 µM",0.8%
same,insulin secretion stimulation,[6],-1.4% (inactive)
same,viability decrease,[7],-9.9% (inactive)
same,tube area decrease,[8],9.2% (inactive)
same,GLP1 secretion stimulation,[9],0.9% (inactive)
same,inhibition of viability,[10],-5.2% (inactive)
same,viability decrease (inhibition),[11],-0.2% (inactive)
same,viability decrease (inhibition),[12],0.45% (inactive)
same,inhibition,[13],-1.54% (inactive)
same,red/green cell ratio (normalised),[14],1.11 (inactive)
same,normalised cell number,[14]; [20],1.01
same,normalised cell number,[14]; [21],1.12
same,z-score,[15]; [22],-0.329 (inactive) and 0.222 (inactive) and 0.215 (inactive)
same,z-score,[15]; [23],-0.148 and 0.143 and 0.303
same,remaining NAD,[16],10 nM (inactive)
same,luciferase signal,[17],48 AU (inactive)
same,log fold change Tl+ flux,F380Y,0.00448 (inactive)
CCCN1C[C@H](CSC)C[C@@H]2c3cccc4[nH]cc(c34)C[C@H]21,fluorescence ratio,[1],1.02 (inactive)
same,inhibition,[2],1.53% (inactive)
same,inhibition,[3],10.6% (inactive)
same,fluorescence ratio,[4],1 (inactive)
same,nuclear beta-catenin stimulation,[5]; at 10 µM,0.2% (inactive)
same,nuclear beta-catenin stimulation,"[5]; stimulation, at 2 µM",-1.1%
same,insulin secretion stimulation,[6],3.5% (inactive)
same,viability decrease,[7],20.2% (inactive)
same,tube area decrease,[8],-5.3% (inactive)
same,GLP1 secretion stimulation,[9],5.1% (inactive)
same,inhibition of viability,[10],45.7% (inactive)
same,viability decrease (inhibition),[11],-2.1% (inactive)
same,viability decrease (inhibition),[12],7.8% (inactive)
same,inhibition,[13],0.728% (inactive)
same,red/green cell ratio (normalised),[14],1.38 (inactive)
same,normalised cell number,[14]; [20],0.91
same,normalised cell number,[14]; [21],1.25
same,z-score,[15]; [22],0.448 (inactive) and 0.276 (inactive)
same,z-score,[15]; [23],-0.203 and -0.419
same,remaining NAD,[16],10 nM (inactive)
same,luciferase signal,[17],40 AU (inactive)
same,log fold change Tl+ flux,F380Y,-0.0179 (inactive)
O=c1n(CCCN2CCN(c3cccc(Cl)c3)CC2)nc2ccccn12,fluorescence ratio,[1],1.01 (inactive)
same,inhibition,[2],-6.73% (inactive)
same,inhibition,[3],-2.41% (inactive)
same,fluorescence ratio,[4],0.97 (inactive)
same,nuclear beta-catenin stimulation,[5]; at 10 µM,4.5% (inactive)
same,nuclear beta-catenin stimulation,"[5]; stimulation, at 2 µM",0.2%
same,insulin secretion stimulation,[6],-0.1% (inactive)
same,viability decrease,[7],-48.7% (inactive)
same,tube area decrease,[8],4.5% (inactive)
same,GLP1 secretion stimulation,[9],0.4% (inactive)
same,inhibition of viability,[10],16.6% (inactive)
same,viability decrease (inhibition),[11],9.9% (inactive)
same,viability decrease (inhibition),[12],2.2% (inactive)
same,inhibition,[13],-5.67% (inactive)
same,red/green cell ratio (normalised),[14],1.12 (inactive)
same,normalised cell number,[14]; [20],1.02
same,normalised cell number,[14]; [21],1.14
same,z-score,[15]; [22],0.0745 (inactive)
same,z-score,[15]; [23],-0.0668
same,remaining NAD,[16],10 nM (inactive)
same,luciferase signal,[17],72 AU (inactive)
same,log fold change Tl+ flux,F380Y,0.0157 (inactive)
CCOC(=O)N1CCC(=C2c3ccc(Cl)cc3CCc3cccnc32)CC1,parasite load remaining,[18],39.1% (inactive) and 10.2% (inactive) and 5.21% (inactive)
same,viability,[18],101% and 59.1% and 70%
same,fluorescence ratio,[1],0.91 (inactive)
same,inhibition,[2],-3.56% (inactive)
same,inhibition,[3],6.83% (inactive)
same,fluorescence ratio,[4],0.9 (inactive)
same,nuclear beta-catenin stimulation,[5]; at 10 µM,1.8% (inactive)
same,nuclear beta-catenin stimulation,"[5]; stimulation, at 2 µM",1%
same,insulin secretion stimulation,[6],6.9% (inactive)
same,viability decrease,[7],94.1% (active)
same,tube area decrease,[8],39.2% (inactive)
same,GLP1 secretion stimulation,[9],14.3% (inactive)
same,inhibition of viability,[10],98.8% (active)
same,viability decrease (inhibition),[11],94% (active)
same,viability decrease (inhibition),[12],97.2% (active)
same,inhibition,[13],4.3% (inactive)
same,red/green cell ratio (normalised),[14],1.35 (inactive)
same,normalised cell number,[14]; [20],0.99
same,normalised cell number,[14]; [21],1.34
same,z-score,[15]; [22],-0.418 (inactive) and -1.77 (inactive) and -2.01 (inactive)
same,z-score,[15]; [23],0.823 and 1.1 and 0.356
same,remaining NAD,[16],10 nM (inactive)
same,luciferase signal,[17],48 AU (inactive)
OCCN(CCO)c1nc(N2CCCCC2)c2nc(N(CCO)CCO)nc(N3CCCCC3)c2n1,fluorescence ratio,[1],0.96 (inactive)
same,inhibition,[2],2.27% (inactive)
same,inhibition,[3],5.62% (inactive)
same,fluorescence ratio,[4],0.85 (inactive)
same,nuclear beta-catenin stimulation,[5]; at 10 µM,0.7% (inactive)
same,nuclear beta-catenin stimulation,"[5]; stimulation, at 2 µM",1.8%
same,insulin secretion stimulation,[6],0.7% (inactive)
same,viability decrease,[7],20.5% (inactive)
same,tube area decrease,[8],8.6% (inactive)
same,GLP1 secretion stimulation,[9],8% (inactive)
same,inhibition of viability,[10],61.4% (active)
same,viability decrease (inhibition),[11],41.1% (inactive)
same,viability decrease (inhibition),[12],4.3% (inactive)
same,inhibition,[13],11% (inactive)
same,red/green cell ratio (normalised),[14],1.08 (inactive)
same,normalised cell number,[14]; [20],1.13
same,normalised cell number,[14]; [21],1.22
same,z-score,[15]; [22],-0.622 (inactive) and 4.01 (active) and 2.55 (active)
same,z-score,[15]; [23],-0.0206 and -0.634 and 4.9
same,remaining NAD,[16],10 nM (inactive)
same,luciferase signal,[17],136 AU (inactive)
C#C[C@]1(O)CC[C@H]2[C@@H]3CCC4=Cc5oncc5C[C@]4(C)[C@H]3CC[C@@]21C,fluorescence ratio,[1],1.05 (inactive)
same,inhibition,[2],-3.18% (inactive)
same,inhibition,[3],4.1% (inactive)
same,fluorescence ratio,[4],1.01 (inactive)
same,nuclear beta-catenin stimulation,[5]; at 10 µM,-0.9% (inactive)
same,nuclear beta-catenin stimulation,"[5]; stimulation, at 2 µM",0%
same,insulin secretion stimulation,[6],1.9% (inactive)
same,viability decrease,[7],76.5% (active)
same,tube area decrease,[8],15% (inactive)
same,GLP1 secretion stimulation,[9],1.4% (inactive)
same,inhibition of viability,[10],82.4% (active)
same,viability decrease (inhibition),[11],84.4% (active)
same,viability decrease (inhibition),[12],75.7% (active)
same,inhibition,[13],14% (inactive)
same,fold change,"[19]; stronger effect = lower value, cell number ratio, induced over uninduced",0.976 (inactive) and 0.855 (inactive) and 0.842 (inactive)
same,fold change,[19]; measured here: relative caspase fold change +Dox/-Dox,3.35 and 1.24 and 1.49
same,cell count,"[19]; measured here: total cells with miR-34 induction, stronger effect = lower value",7160 and 7050 and 6060
same,cell count,[19]; measured here: total cells without miR-34 induction,7330 and 8240 and 7200
same,z-score,[15]; [22],-0.753 (inactive) and -0.503 (inactive)
same,z-score,[15]; [23],-0.343 and -0.0493
same,remaining NAD,[16],10 nM (inactive)
same,luciferase signal,[17],32 AU (inactive)
same,log fold change Tl+ flux,F380Y,-0.00831 (inactive)
